Experiment [1] can be described thus: Nuclear factor erythroid 2-related factor 2/antioxidant responsive element (Nrf2/ARE) small molecule agonists: qHTS cell viability counter screen in human keratinocytes (AID 1919968; active = well fitted curve in the direction sought with a large enough effect in the repeat runs; an effect the other way counts as inactive or inconclusive; note: nearly all actives have a fitted effect of over 55% in size; note: potency is the fitted concentration of half-maximal effect). In outline:
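HaCaT ARE reporter line, 1,500 cells/well; 5 h settle, 37 C/5% CO2; cpd in DMSO pinned; 23 h exposure; CellTiter-Fluor, 1 h; fluorescence.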
For orientation: In qHTS, concentration-response curves come from the screen itself.

Experiment [2] can be described thus: Nuclear factor erythroid 2-related factor 2/antioxidant responsive element (Nrf2/ARE) small molecule agonists: luciferase reporter gene qHTS assay in human keratinocytes (AID 1919969). Note: nearly all actives have a fitted effect of over 35% in size. Note: potency is the fitted concentration of half-maximal effect. For orientation: In a reporter assay the amount or activity of a reporter protein is the signal.
Experiment [3] concerns the target Gonadotropin-releasing hormone receptor (Homo sapiens) (UniProt P30968). Description: Human gonadotropin-releasing hormone receptor (GnRHR) small molecule agonists, calcium flux assay in GnRHR-HEK293 cells (AID 1920063). Note: nearly all actives have a fitted effect of over 35% in size. In outline:
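GnRHR-HEK293, 1500 cells/well, 18 h 37 C/5% CO2; Ca dye 1 h 37 C; cpd pinned (DMSO), agonist mode; kinetic FL 480/540, 3 min, 1 s reads; 15 conc, n=3.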

The target of experiment [4] is KiSS-1 receptor (Homo sapiens) (UniProt Q969F8). The experiment in a line: Human kisspeptin (KISS1R) small molecule agonists, calcium flux assay in KISS1R-HEK293 cells (AID 1920064; active = well fitted curve in the direction sought with a large enough effect in the repeat runs; an effect the other way counts as inactive or inconclusive). In outline:
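Stable human KISS1R HEK293 line; 18 h plating, 37 C/5% CO2; calcium dye 1 h 37 C; compound pin transfer; kinetic fluorescence Ex/Em 480/540, 3 min.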
Background: Calcium assays in cells follow changes in intracellular calcium, usually with a dye or a luminescent sensor.

Experiment [5] can be described thus: G protein-coupled receptor (GPCR) small molecule agonists, calcium flux assay: HEK293 wild type cell line counter screen (AID 1920065). In a few lines:
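Kinetic fluorescence at Ex/Em 480/540, recorded every second over 3 min, served as the read-out after compound addition. Each compound was tested at 15 concentrations in triplicate on cells pre-loaded with calcium dye for 1 h.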

The nature of experiment [6]: p53 small molecule agonists, cell-based qHTS assay with rat liver microsomes (AID 1963578). Note: potency is the fitted concentration of half-maximal effect. In a few lines: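 Metabolic activation is supplied by rat liver microsomes with NADPH (each 0.5 mg/mL final). p53RE-bla cells incubate with compound 16 h at 37 C; reporter activity is measured by LiveBLAzer fluorescence.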
A short description of experiment [7]: p53 small molecule agonists, cell-based qHTS assay with human liver microsomes: qHTS cell viability counter screen (AID 1963579). Note: nearly all actives have a fitted effect of over 45% in size. Note: potency is the fitted concentration of half-maximal effect. In a few lines:
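After the 460/530 nm beta-lactamase read, CellTiter-Glo was added to the same wells and luminescence measured after 30 min at room temperature, giving viability of p53RE-bla cells treated 16 h with compounds plus microsomes and NADPH.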

Experiment [8] can be described thus: p53 small molecule agonists, cell-based qHTS assay with rat liver microsomes: qHTS cell viability counter screen (AID 1963580). Note: nearly all actives have a fitted effect of over 45% in size. In outline: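 HCT-116 p53RE-bla, 4,000 cells/well, 5 h pre-incubation; cpd + rat liver microsomes 0.5 mg/mL + NADPH 0.5 mg/mL (final); 16 h, 37 C; CellTiter-Glo, 30 min RT; luminescence.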
Experiment [9] in a line: p53 small molecule agonists, cell-based qHTS assay (AID 1963582; active = well fitted activation curve with a large enough effect in the signal ratio in the repeat runs, not every such curve was filed as active; the % refers to the signal ratio). In outline: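 Reporter line: p53RE-bla. Pre-incubation 5 h, 37 C, 5% CO2; compound (DMSO, pin tool) 16 h, 37 C; B/G FRET substrate 2 h RT; fluorescence intensity read.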
For experiment [10], the target named is 5-hydroxytryptamine receptor 2A (Homo sapiens) (UniProt P28223). Description: 5-hydroxytryptamine receptor 2A (HTR2A) small molecule antagonists, cell-based qHTS assay (AID 1963586). Note: nearly all actives have a fitted effect of over 45% in size. Note: potency is the fitted concentration of half-maximal effect. In a few lines:
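Antagonist-mode intracellular calcium assay: DOI (4 nM) added after 5 min compound pre-incubation at room temperature to dye-loaded HTR2A-CHO cells. Fluorescence followed for 3 min, sampled every second.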

Experiment [11] has the same target. Description: 5-hydroxytryptamine receptor 2A (HTR2A) small molecule agonists, cell-based qHTS assay (AID 1963587). Note: nearly all actives have a fitted effect of over 30% in size. In a few lines: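 Kinetic calcium-flux fluorescence (2 min, 1 sec intervals) after compound addition in agonist mode. HTR2A-CHO cells were cultured 18 h, then dye-loaded 1 h at 37 C.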
The target in experiment [12] is Muscarinic acetylcholine receptor M1 (Homo sapiens) (UniProt P11229). Description: Cholinergic receptor muscarinic 1 (CHRM1) small molecule antagonists, cell-based qHTS assay (AID 1963588). Note: nearly all actives have a fitted effect of over 40% in size. Note: potency is the fitted concentration of half-maximal effect. In a few lines:
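CHRM1-CHO calcium-flux assay, antagonist mode. Cells were seeded 18 h, dye-loaded 1 h at 37 C and given compound for 5 min at RT, then acetylcholine was added at 50nM. FDSS fluorescence was read 3 min; 15 concentrations, three runs.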

The target is the same in experiment [13]. The experiment in a line: Cholinergic receptor muscarinic 1 (CHRM1) small molecule agonists, cell-based qHTS assay (AID 1963589). Note: nearly all actives have a fitted effect of over 35% in size. In outline: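 Human M1 in stable CHO line; 18 h plating, 1 h dye load 37 C; cpd added (agonist mode); Ca2+ fluorescence kinetic read, 1 s intervals; 15 conc, 3 runs.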
Experiment [14] is described as follows: cAMP Responsive Elements (CRE) small molecule agonists, cell-based qHTS assay (AID 1963590). In outline:
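HEK 293T CRE-bla, 2,000 cells/well, 18 h preincubation 37 C/5% CO2; cpds (DMSO) pinned, 3 h; LiveBLAzer B/G FRET substrate, 2 h RT.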

The nature of experiment [15]: cAMP Responsive Elements (CRE) small molecule antagonists, cell-based qHTS assay (AID 1963591; active = well fitted inhibition curve with a large enough effect in the signal ratio in the repeat runs, not every such curve was filed as active; the % refers to the signal ratio). In outline: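 Beta-lactamase reporter read by FRET substrate (LiveBLAzer B/G) after 2 h at room temperature. CRE-bla HEK293T cells had received compound plus 0.25 uM (final) NKH477 for 3 h at 37 °C.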
Experiment [16] deals with Beta-2 adrenergic receptor (Homo sapiens) (UniProt P07550). The experiment in a line: Adrenergic beta2 receptor (ADRB2) small molecule antagonists, cell-based qHTS assay (AID 1963592). Note: nearly all actives have a fitted effect of over 50% in size. Note: potency is the fitted concentration of half-maximal effect. In a few lines: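 Cells (CHO, stable ADRB2 overexpression) incubated 18-20hr at 37C; compounds added from DMSO; agonist mix (1nM isoproterenol, 100uM IBMX, 25uM Ro-20-1724) added; 0.5hr RT; d2-cAMP and anti-cAMP-cryptate added; 1hr RT; 665/615 nm read.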

Experiment [17] has the same target. The experiment in a line: Adrenergic beta2 receptor (ADRB2) small molecule agonists, cell-based qHTS assay (AID 1963593).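 Note: CHO cells stably overexpressing human ADRB2.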 In a few lines: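 CHO cells stably over-expressing ADRB2 were plated overnight at 37C, then dosed with compounds plus a stimulation mix containing 100uM IBMX and 25uM Ro-20-1724 for 0.5hr at room temperature. cAMP was measured by HTRF competition, 1hr.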

The target of experiment [18] is D(2) dopamine receptor (Homo sapiens) (UniProt P14416). The experiment in a line: Dopamine D2 receptor (DRD2) small molecule agonists, cell-based qHTS assay (AID 1963594). Note: nearly all actives have a fitted effect of over 35% in size. In outline: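 cAMP accumulation in DRD2-HEK293 cells measured by HTRF after 1 h detection; compounds added 10 min before NKH477 (200nM […]) forskolin-analogue stimulation, 30 min at room temperature, with Ro20-1724 present at 0.1 mM final.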

Experiment [19] shares this target. The experiment in a line: Dopamine D2 receptor (DRD2) small molecule antagonists, cell-based qHTS assay (AID 1963595; active = well fitted inhibition curve with a large enough effect in the signal ratio in the repeat runs, with a control signal flat; the % refers to the signal ratio; note: potency is the fitted concentration of half-maximal effect). In a few lines: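 DRD2-HEK293; 0.1 mM Ro20-1724; cpd 10 min RT; NKH477 200 nM + quinpirole 12 nM, 30 min RT; HTRF cAMP (cAMP-d2/anti-cAMP cryptate), 665/620 nm ratio after 1 h.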
Experiment [20] in a line: p53 small molecule agonists, cell-based qHTS assay: qHTS cell viability counter screen (AID 1963581). Note: nearly all actives have a fitted effect of over 45% in size. In a few lines: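 HCT-116 p53RE-bla cells, 4,000/well, plated 5 h before compound pin transfer; 16 h at 37 C; bla substrate 2 h RT; then CellTiter-Glo, 30 min RT, luminescence.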

The structures appear in SMILES notation. Results filed as inconclusive are left out. Active and inactive are the calls of the source. Unless noted, calls come from the whole dose curve.

The record followed here is PubChem BioAssay (Tox21).

KiSS-1 receptor (Homo sapiens), sequence (Q969F8 whole entry, looked up): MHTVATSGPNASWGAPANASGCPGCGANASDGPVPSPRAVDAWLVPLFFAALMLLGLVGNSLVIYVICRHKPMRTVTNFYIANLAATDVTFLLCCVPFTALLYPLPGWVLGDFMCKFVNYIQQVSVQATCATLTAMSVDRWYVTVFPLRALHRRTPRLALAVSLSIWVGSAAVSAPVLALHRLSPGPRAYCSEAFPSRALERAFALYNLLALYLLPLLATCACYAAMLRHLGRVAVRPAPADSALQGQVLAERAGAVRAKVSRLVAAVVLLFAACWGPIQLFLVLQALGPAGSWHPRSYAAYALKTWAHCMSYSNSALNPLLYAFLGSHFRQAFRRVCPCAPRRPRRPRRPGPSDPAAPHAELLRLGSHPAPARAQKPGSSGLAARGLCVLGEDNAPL
Beta-2 adrenergic receptor (Homo sapiens), sequence (P07550 whole entry, looked up): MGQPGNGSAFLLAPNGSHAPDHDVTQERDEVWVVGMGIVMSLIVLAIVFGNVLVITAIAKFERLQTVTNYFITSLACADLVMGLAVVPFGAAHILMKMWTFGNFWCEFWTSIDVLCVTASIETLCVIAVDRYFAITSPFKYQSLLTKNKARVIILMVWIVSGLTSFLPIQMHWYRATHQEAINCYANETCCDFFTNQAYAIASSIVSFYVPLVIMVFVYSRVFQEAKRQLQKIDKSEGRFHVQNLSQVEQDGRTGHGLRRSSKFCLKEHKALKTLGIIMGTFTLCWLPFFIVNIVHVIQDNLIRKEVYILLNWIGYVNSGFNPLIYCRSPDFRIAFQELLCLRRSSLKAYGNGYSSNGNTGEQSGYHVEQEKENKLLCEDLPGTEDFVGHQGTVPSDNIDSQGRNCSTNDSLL
5-hydroxytryptamine receptor 2A (Homo sapiens), sequence (P28223 whole entry, looked up): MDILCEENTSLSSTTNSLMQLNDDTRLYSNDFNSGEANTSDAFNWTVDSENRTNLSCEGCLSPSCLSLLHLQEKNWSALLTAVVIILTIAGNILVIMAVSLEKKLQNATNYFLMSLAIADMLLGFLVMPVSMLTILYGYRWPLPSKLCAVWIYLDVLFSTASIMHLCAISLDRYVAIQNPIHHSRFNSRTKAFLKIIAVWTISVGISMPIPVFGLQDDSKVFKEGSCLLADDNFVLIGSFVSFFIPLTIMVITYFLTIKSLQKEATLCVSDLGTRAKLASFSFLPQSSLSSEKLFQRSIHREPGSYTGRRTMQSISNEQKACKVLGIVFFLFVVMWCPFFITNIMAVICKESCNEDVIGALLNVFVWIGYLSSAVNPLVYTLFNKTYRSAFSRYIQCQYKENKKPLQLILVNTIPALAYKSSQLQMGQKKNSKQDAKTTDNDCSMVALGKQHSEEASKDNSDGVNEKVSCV
Gonadotropin-releasing hormone receptor (Homo sapiens), sequence (P30968 whole entry, looked up): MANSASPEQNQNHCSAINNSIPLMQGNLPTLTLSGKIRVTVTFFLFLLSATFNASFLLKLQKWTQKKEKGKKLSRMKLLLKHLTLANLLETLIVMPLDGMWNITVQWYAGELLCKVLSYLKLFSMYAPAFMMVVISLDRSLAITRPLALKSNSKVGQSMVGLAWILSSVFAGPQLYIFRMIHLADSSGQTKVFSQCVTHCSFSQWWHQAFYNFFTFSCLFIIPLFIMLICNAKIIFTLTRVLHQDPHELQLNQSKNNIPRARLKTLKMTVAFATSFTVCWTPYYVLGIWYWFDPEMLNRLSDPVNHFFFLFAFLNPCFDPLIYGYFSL
D(2) dopamine receptor (Homo sapiens), sequence (P14416 whole entry, looked up): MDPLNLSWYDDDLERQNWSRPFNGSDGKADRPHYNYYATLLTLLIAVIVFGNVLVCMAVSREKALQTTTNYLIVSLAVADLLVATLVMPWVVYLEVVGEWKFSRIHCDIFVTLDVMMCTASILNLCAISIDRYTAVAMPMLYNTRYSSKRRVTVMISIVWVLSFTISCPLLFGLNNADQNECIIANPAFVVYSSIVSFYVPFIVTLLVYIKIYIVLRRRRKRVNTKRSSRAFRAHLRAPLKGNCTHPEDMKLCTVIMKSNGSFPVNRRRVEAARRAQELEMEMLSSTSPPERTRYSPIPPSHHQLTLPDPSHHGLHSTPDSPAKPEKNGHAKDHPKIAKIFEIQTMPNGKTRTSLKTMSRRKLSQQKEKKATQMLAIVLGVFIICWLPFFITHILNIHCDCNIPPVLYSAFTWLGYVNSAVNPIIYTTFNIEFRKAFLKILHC
Muscarinic acetylcholine receptor M1 (Homo sapiens), sequence (P11229 whole entry, looked up): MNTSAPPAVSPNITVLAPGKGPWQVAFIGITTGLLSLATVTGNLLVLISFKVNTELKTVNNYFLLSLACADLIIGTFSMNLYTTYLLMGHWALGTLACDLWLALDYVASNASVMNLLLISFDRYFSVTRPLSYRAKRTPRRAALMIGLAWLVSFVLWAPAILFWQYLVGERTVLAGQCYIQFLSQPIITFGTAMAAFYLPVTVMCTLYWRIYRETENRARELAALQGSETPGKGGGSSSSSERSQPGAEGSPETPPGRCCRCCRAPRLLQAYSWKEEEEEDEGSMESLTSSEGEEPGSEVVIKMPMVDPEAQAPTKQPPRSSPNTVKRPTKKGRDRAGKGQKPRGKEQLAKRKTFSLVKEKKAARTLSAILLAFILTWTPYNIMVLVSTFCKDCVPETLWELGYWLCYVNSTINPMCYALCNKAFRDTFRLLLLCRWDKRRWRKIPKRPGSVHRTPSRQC

As to `CCCNC(C)C(=O)Nc1c(C)csc1C(=O)OC` (configuration not stated), the Potency result in experiment [1], in experiment [2], in experiment [3], in experiment [4], in [5] and in experiment [6] was “inactive” in each case. The Potency entry in experiment [7], in experiment [8], in [9], in [10], in experiment [11] and in experiment [12] was “inactive” in each case. Besides, the Potency result in [13], in experiment [14], in experiment [15], in experiment [16], in experiment [17] and in [18] was “inactive” each time. Moreover, in [19], the Potency entry is “inactive”.

As to `CO/N=C(/C(=O)N[C@@H]1C(=O)N2C(C(=O)OCOC(=O)C(C)(C)C)=C(C)CS[C@H]12)c1csc(N)n1`, the Potency result in experiment [1], in experiment [2], in experiment [3], in experiment [4], in [5] and in experiment [6] was “inactive” throughout. The Potency entry in experiment [7], in experiment [20], in experiment [9], in experiment [10], in experiment [11] and in experiment [12] was “inactive” throughout. Besides, the Potency result in experiment [13], in experiment [16], in experiment [18] and in [19] was “inactive” throughout.

In the case of `CN(C)CCOC(c1ccccc1)c1ccc(Br)cc1` (configuration not stated), the Potency entry in experiment [1], in experiment [2], in experiment [3], in experiment [4], in experiment [5] and in experiment [6] was “inactive” throughout. Further, the Potency result in experiment [7], in experiment [8], in experiment [9], in [11], in experiment [13] and in [14] was “inactive” each time. The Potency entry in experiment [15], in [16], in [17], in experiment [18] and in [19] was “inactive” throughout. Besides, the Potency in [10] is 6.5 µM (active).

As to `ClCCOCCOCCCl`, the Potency result in experiment [1], in experiment [2], in [3], in [4], in experiment [5] and in [6] was “inactive” throughout. The Potency entry in experiment [7], in experiment [20], in experiment [9], in experiment [10], in experiment [11] and in [12] was “inactive” each time. Also, the Potency result in experiment [13], in experiment [15], in experiment [17], in [18] and in experiment [19] was “inactive” in each case.

Consider `Cc1ccc2nc(-c3ccc(N)cc3)sc2c1S(=O)(=O)O`, for which the Potency result in [1], in experiment [3], in experiment [4], in [5], in experiment [8] and in experiment [20] was “inactive” throughout. The Potency result in experiment [10], in experiment [11], in [12], in experiment [13], in experiment [15] and in experiment [16] was “inactive” in each case. Also, the Potency result in experiment [17], in experiment [18] and in experiment [19] was “inactive” throughout. For the same compound, the Potency in experiment [2] was 10.7 µM (active); in experiment [6] it was 17.9 µM (active).

In the case of `CC(C)(C)CC(C)(C)c1ccccc1O`, the Potency in experiment [1] was 27.4 µM (active); in experiment [7], 41 µM (active); in experiment [19], 61.4 µM (active). The Potency entry in [2], in [3], in [4], in experiment [5], in [6] and in experiment [12] was “inactive” throughout. The Potency result in experiment [13], in experiment [16] and in [18] was “inactive” throughout.

Turning to `CCN(Cc1cccnc1)C(=O)c1cccc(Cl)c1[C@]1(C)C(=O)N(Cc2ccc(OC)cc2OC)c2ccc(Cl)cc21`, the Potency entry in [1], in experiment [2], in experiment [3], in experiment [4], in experiment [5] and in experiment [6] was “inactive” throughout. Also, the Potency entry in experiment [7], in experiment [8], in experiment [10], in [11], in [12] and in [13] was “inactive” in each case. Also, in [18], the Potency entry was “inactive”.

On to `NC(=O)Cn1c(=O)cc(CCN2CCN(c3nccc4sccc34)CC2)c2ccc(F)cc21`, for which the Potency result in experiment [1], in [2], in [3], in experiment [4], in [5] and in experiment [6] was “inactive” each time. Besides, the Potency entry in experiment [8], in [20], in [9], in experiment [11], in experiment [13] and in experiment [18] was “inactive” in each case. The Potency entry in experiment [19] is “inactive”. Besides, the Potency in experiment [12] is 23.7 µM (active); in [16], 27.3 µM (active).
